This is a sample that favours compounds with a hit; in the whole collection about 6.9% have one here.
IL1B secr inh = qHTS for Inhibitors of Inflammasome Signaling: IL-1-beta AlphaLISA Primary Screen | THP-1 LPS/ATP IL-1B secretion, AlphaLISA, 16 h; hits give low values | activity change, % at 57.5 µM | actives 4.7% (n = 360,000); in the data active means activity change below about -50%; inconclusive means mostly about -30% to -49%
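THP-1 cells pretreated 1 hr with compounds (up to 57.5 uM final), then stimulated with LPS (250 ng/mL final) plus ATP (1.25 mM final); secreted IL-1B measured by AlphaLISA after 16 hr, decreased signal indicating inhibition.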
MCF10A rerep = A quantitative high throughput screen for small molecules that induce DNA re-replication in MCF 10a normal breast cells | MCF 10A DNA re-replication, Hoechst nuclear intensity, 48 h | Potency, µM (top dose mostly 46.1 µM), hits mostly activators | actives 2.9% (n = 350,000) | AID 624296, 2012; further: nearly all actives have a fitted effect of over 50% in size
SW480 rereplic = A quantitative high throughput screen for small molecules that induce DNA re-replication in SW480 colon adenocarcinoma cells; SW480 DNA re-replication, Hoechst DNA content imaging, 48 h; Potency, µM (top dose mostly 46.1 µM), actives largely listed as activators; actives 1.8% (n = 340,000); further: nearly all actives have a fitted effect of over 55% in size
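250 cells/well; 23 nL cpd via pin tool; 48 hr, 37 C, 5% CO2; Hoechst 40 min; imager read of total nuclear intensity, ex 405/em 500-530 nm.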
Vif-APOBEC3F blk = qHTS for Inhibitors of Vif-A3F Interactions: qHTS. HeLa A3F-eYFP + Vif (tagged APOBEC3F with the HIV-1 protein that degrades it), YFP fluorescence increase. Potency, µM (doses to about 46.1 µM). actives 0.2% (n = 390,000); further: nearly all actives have a fitted effect of over 65% in size
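HeLa cells stably expressing Vif plus C-terminally eYFP-tagged A3F were seeded, incubated overnight at 37 deg C, dosed with compound, incubated overnight again at 37 deg C. Yellow fluorescence (Ex 488/Em 500-530) reported blocked Vif-mediated A3F-eYFP degradation.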
Vif-APOBEC3G blk = qHTS for Inhibitors of Vif-A3G Interactions: qHTS. DNA dC->dU-editing enzyme APOBEC-3G (Homo sapiens), Q9HC16. HeLa A3G-eYFP + Vif (tagged APOBEC3G with the HIV-1 protein that degrades it), YFP fluorescence, overnight. Potency, µM (top dose mostly 46.1 µM), usual class: inhibitors. actives 0.076% (n = 410,000). AID 602310, 2012; further: nearly all actives have a fitted effect of over 60% in size
Target sequence (Q9HC16 whole entry, looked up): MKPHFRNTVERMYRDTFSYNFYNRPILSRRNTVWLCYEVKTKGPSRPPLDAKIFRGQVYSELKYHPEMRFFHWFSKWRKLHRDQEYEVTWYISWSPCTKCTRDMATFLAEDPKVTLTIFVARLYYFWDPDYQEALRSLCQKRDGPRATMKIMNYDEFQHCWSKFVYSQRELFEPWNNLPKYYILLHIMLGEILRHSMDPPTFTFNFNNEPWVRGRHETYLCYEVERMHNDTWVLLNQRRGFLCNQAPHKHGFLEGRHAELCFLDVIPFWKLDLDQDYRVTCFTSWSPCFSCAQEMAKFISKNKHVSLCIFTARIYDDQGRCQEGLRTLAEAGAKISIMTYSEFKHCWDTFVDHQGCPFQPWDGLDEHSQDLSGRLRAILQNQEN
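Read-out is eYFP fluorescence (Ex 488/Em 500-530) from Vif-expressing HeLa A3G-eYFP cells; more signal means A3G escaped Vif-mediated degradation. Cells plated overnight, compound pinned in, incubated overnight at 37 deg C.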
Giardia kill = Small Molecules that selectively kill Giardia lamblia: qHTS; Giardia lamblia trophozoite viability; activity change, % at 7.66 µM, hits read low; actives 0.15% (n = 340,000); AID 540267, 2011; in the data active means activity change below about -80%; inconclusive means between about -30% and that limit;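 further: parasites exposed to compound for two days anaerobically before the ATP read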
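Media and compound were dispensed first, then trophozoites at 100 cells/well; plates sat 48 hrs at 37 deg C without oxygen before ATP luminescence reagent was added and read after 15-30 min at room temperature.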
Large screens that a line does not name were inactive. Unless noted, the call rests on the fitted dose curve; in most records, active means well fitted curve in the direction sought with a large enough effect; inconclusive means small, poorly fitted or top-dose-only effect, or another doubt; inactive means no such curve, though single readings can be large; an effect the other way counts as inactive or inconclusive.

COc1ccc(-c2cc(C)no2)cc1S(=O)(=O)N(C)c1ccc(C)cc1	MCF10A rerep 7.3µM, Vif-APOBEC3G blk inconclusive
CCOc1ccc(CCNC(=O)c2cnc3c(-c4ccc(F)cc4)c(C)nn3c2C)cc1OCC	none (no result: IL1B secr inh, MCF10A rerep, SW480 rereplic, Giardia kill)
CCc1ccc(CNC(=O)CN2C(=O)c3cccnc3Oc3ccc(Cl)cc32)cc1	Vif-APOBEC3F blk inconclusive (no result: IL1B secr inh, MCF10A rerep, SW480 rereplic, Giardia kill)
CC(=O)NC(c1ccccc1)c1cc([N+](=O)[O-])c2cccnc2c1O (stereo not given)	MCF10A rerep inconclusive
Cc1cccc(-n2nnc(-c3nc(-c4cccs4)no3)c2N)c1	none (no result: IL1B secr inh, MCF10A rerep, SW480 rereplic, Giardia kill)
COC(=O)c1sc2nc(CSc3ccc(Br)cc3)[nH]c(=O)c2c1C	MCF10A rerep 15µM, Vif-APOBEC3F blk 11µM
COC(=O)[C@H](Cc1ccccc1)NC(=O)N1Cc2ccccc2C[C@H]1C(=O)OC	SW480 rereplic inconclusive
Cc1cc(NC(c2cccnc2)c2ccc3cccnc3c2O)no1 (stereo not given)	MCF10A rerep 10.3µM, SW480 rereplic 1.46µM (no result: Vif-APOBEC3F blk)
O=C(NCC1CCCO1)C(=Cc1cccc([N+](=O)[O-])c1)C(=O)NCC1CCCO1 (stereo not given)	IL1B secr inh -110, MCF10A rerep inconclusive, SW480 rereplic inconclusive
COc1ccc(CC(=O)Nc2ccccc2C(=O)N2CCOCC2)cc1OC	SW480 rereplic 0.58µM
COc1ccc(F)c(CN(C)CC2CCCN(CCc3ccc(F)cc3)C2)c1 (stereo not given)	IL1B secr inh -58, MCF10A rerep inconclusive, Giardia kill inconclusive
Cc1ccc(N=Nc2c(N)nn(-c3ccccc3)c2N)cc1	MCF10A rerep 15µM, SW480 rereplic 13µM, Vif-APOBEC3G blk inconclusive
O=c1[nH]nc(SCCS(=O)(=O)c2ccc(F)cc2)n1-c1ccc2c(c1)OCCO2	IL1B secr inh -92, MCF10A rerep inconclusive, SW480 rereplic inconclusive, Vif-APOBEC3G blk inconclusive
COc1ccc(-c2cc(=O)oc3c4c(ccc23)OCN(Cc2cccc(OC)c2)C4)cc1	none (no result: IL1B secr inh, MCF10A rerep, SW480 rereplic, Giardia kill)
Cn1ccc2cc(S(=O)(=O)N3CCCC(C(=O)NCc4ccc(F)cc4)C3)ccc21 (stereo not given)	none (no result: IL1B secr inh, MCF10A rerep, SW480 rereplic, Giardia kill)
CCCCn1c(N)c(-c2nc3ccccc3s2)c2c([N+](=O)[O-])nn(CC)c(=O)c21	MCF10A rerep inconclusive
CCCCOc1ccccc1C1CC(=O)NC2=C1C(=O)CCC2 (stereo not given)	MCF10A rerep 4.1µM, SW480 rereplic inconclusive, Vif-APOBEC3G blk inconclusive
O=C(c1ccco1)N1CCCC(c2nc(-c3ccc(S(=O)(=O)NCc4ccccc4)cc3)no2)C1 (stereo not given)	IL1B secr inh inconclusive, MCF10A rerep 18µM
C=CCn1c2ccccc2c(=O)c2cc(C#CC3(O)CCCCC3)ccc21	IL1B secr inh -57, MCF10A rerep inconclusive, SW480 rereplic 9.2µM, Giardia kill inconclusive
CC(C)(C)[C@H](N)C(=O)N[C@H]1CCC2C3CC=C4C[C@@H](O)CC[C@]4(C)C3CC[C@@]21C (stereo not given in full)	IL1B secr inh -102.2, MCF10A rerep 16.4µM, SW480 rereplic 4.61µM, Giardia kill inconclusive
COc1ccc(OC)c(/C=N/NC(=O)c2[nH]nc3c2CCc2ccccc2-3)c1	MCF10A rerep 23µM, SW480 rereplic inconclusive
COc1ccc(CN(CCc2ccccc2)Cc2ccccc2)cc1OC	MCF10A rerep inconclusive
COc1ccc(/C=C/c2nnc(NC(=O)COc3ccc(Cl)cc3)s2)cc1	none (no result: IL1B secr inh, MCF10A rerep, SW480 rereplic, Vif-APOBEC3F blk)
CSCCC(NS(=O)(=O)c1ccc2ccccc2c1)C(=O)OCC(=O)c1ccc(C(C)C)cc1 (stereo not given)	SW480 rereplic inconclusive
Cc1ccc(Nc2c(-c3c[nH]c4ccccc34)nc3cc(C)ccn23)cc1	Vif-APOBEC3F blk inconclusive (no result: IL1B secr inh, MCF10A rerep, SW480 rereplic, Giardia kill)
COc1ccc(Nc2nc(-c3cccc([N+](=O)[O-])c3)nc3ccccc23)cc1	MCF10A rerep inconclusive, SW480 rereplic inconclusive
Cc1cccc(Nc2nc(N)nc(CCl)n2)c1	IL1B secr inh -105.6, MCF10A rerep inconclusive, SW480 rereplic inconclusive
COc1ccc(C2NC(=S)NC3=C2CCCC3=C2SCCS2)cc1 (stereo not given)	IL1B secr inh -82, SW480 rereplic inconclusive, Vif-APOBEC3F blk inconclusive, Vif-APOBEC3G blk inconclusive
CCCCCC(O)(c1ccc(OCC)cc1)C(CN1CCOCC1)c1ccccc1 (stereo not given)	IL1B secr inh -85, MCF10A rerep inconclusive, SW480 rereplic 26µM, Vif-APOBEC3F blk inconclusive
CCCn1nc(NC(=O)CC(C)C)c2cc3cccc(C)c3nc21	MCF10A rerep 10µM, SW480 rereplic 10µM
